In PubChem BioAssay AID2284203 (EPA ToxCast):
Activity calls are given as the source filed them. Rule for the calls: active = hit-call score of the fitted dose curve at least 0.9, where 1 is the maximum; inactive = score below 0.9.

The compounds below were run against human Serotonin Transporter (SET), SLC6A4 (gene 6532) (UniProt P31645) (assay: ERF_FR_TR_hSLC6A4: Eurofins (ERF) Radioligand Binding LeadHunter Assay for human Serotonin Transporter (SET) human Agonism).
human Serotonin Transporter (SET), SLC6A4 (gene 6532), sequence (P31645 whole entry, looked up): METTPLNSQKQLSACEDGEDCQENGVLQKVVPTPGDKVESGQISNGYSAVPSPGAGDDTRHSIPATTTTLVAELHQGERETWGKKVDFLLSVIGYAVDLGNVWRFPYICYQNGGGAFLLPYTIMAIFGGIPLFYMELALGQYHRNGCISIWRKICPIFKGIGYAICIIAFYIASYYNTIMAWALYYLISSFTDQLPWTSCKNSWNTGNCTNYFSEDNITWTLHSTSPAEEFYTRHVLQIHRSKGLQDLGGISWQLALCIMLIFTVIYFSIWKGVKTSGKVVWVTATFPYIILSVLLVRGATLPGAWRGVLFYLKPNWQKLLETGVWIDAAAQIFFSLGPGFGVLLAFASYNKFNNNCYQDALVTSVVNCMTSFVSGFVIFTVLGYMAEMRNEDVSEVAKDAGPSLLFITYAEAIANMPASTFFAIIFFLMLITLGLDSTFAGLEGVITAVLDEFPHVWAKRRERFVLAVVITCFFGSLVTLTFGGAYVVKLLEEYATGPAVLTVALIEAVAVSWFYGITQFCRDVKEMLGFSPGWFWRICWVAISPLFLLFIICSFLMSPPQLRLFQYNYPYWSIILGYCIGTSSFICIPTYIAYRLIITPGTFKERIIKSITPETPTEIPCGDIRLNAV
Description: ERF_FR_TR_hSLC6A4 is a biochemical, single-readout assay that uses extracted gene-proteins in a cell-free assay. Measurements were taken 1 hour after chemical dosing in a 96-well plate. See SET Human Serotonin Transporter Binding (Antagonist Radioligand) Assay, Cerep.ERF_FR_TR_hSLC6A4 is an assay component calculated from the ERF_FR_TR_hSLC6A4 assay. It is designed to measure radioligand binding using a type of binding reporter as detected by scintillation counting with radiometry technology.Data from the assay component ERF_FR_TR_hSLC6A4 was analyzed at the assay endpoint, ERF_FR_TR_hSLC6A4, in the positive analysis fitting direction relative to DMSO as the negative control and baseline of activity. Using a type of binding reporter, loss-of-signal activity can be used to understand changes in enzymatic activity as they relate to gene SLC6A4. To generalize the intended target to other relatable targets, this assay endpoint is annotated to the transporter intended target family, where the subfamily is SLC6 / Monoamine.
Human recombinant serotonin transporter expressed in human HEK-293 cells are used in modified Tris-HCl buffer pH 7.4. A 2 ug aliquot is incubated with 0.4 nM [3H]Paroxetine for 60 minutes at 25C. Non-specific binding is estimated in the presence of 10 uM imipramine. Transporters are filtered and washed. The filters are then counted to determine [3H]Paroxetine specifically bound. Compounds are screened at 10 uM. Membrane protein may change from lot to lot; the concentration used will be adjusted if necessary.
For `CCCCC[C@H](O)CC(=O)CCc1ccc(O)c(OC)c1`, the outcome was “inactive”.
In the case of `O=C(/C=C/c1ccc(O)cc1)CC(=O)/C=C/c1ccc(O)cc1`, the AC50 is reported as 3200 nM (active).
For `COc1cc(/C=C/C(=O)CC(=O)/C=C/c2ccc(O)c(OC)c2)ccc1O`, the AC50 was 2120 nM (active).
